# High-throughput results: PubChem, National Center for Advancing Translational Sciences (NCATS)
# D2 ag-1 – agonists of human D2 dopamine receptor. P14416. HEK293 T-REx D2 cells, calcium flux agonist mode. activation, % at 2 µM. actives 0.53% (n = 340,000). AID 485358;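 active means activation over 3 SD above normal in the single-dose calcium agonist read, cut at about 30% in these data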; further: 0% is about no effect
# Target sequence (P14416 whole entry, looked up): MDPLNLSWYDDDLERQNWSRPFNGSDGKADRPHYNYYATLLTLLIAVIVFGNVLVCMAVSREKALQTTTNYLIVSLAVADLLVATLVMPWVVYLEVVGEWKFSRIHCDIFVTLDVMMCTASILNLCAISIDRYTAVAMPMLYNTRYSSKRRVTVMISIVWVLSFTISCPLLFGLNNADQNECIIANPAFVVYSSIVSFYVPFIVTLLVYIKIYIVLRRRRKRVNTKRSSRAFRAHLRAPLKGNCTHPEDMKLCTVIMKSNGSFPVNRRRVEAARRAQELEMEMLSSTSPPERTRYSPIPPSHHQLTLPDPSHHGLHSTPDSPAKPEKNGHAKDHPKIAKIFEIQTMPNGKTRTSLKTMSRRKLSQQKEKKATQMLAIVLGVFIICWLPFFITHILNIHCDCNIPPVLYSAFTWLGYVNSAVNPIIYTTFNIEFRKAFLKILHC
#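 Calcium-flux readout, 1 cycle/sec over 180 s following compound pin transfer, in inducible HEK293 Trex D2 cells (force-coupled); dopamine controls included. Positive calcium responses during this window marked compounds as potential agonists.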
# D2 antagonist – antagonists of human D2 dopamine receptor; P14416; HEK293 TREx D2 cells, calcium flux, dopamine EC80; inhibition, % at 10 µM; actives 2% (n = 340,000); AID 485344; in the data active means inhibition above about 30%; inactive means below that, where a call was filed; further: 0% is about no effect
#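 Tetracycline-induced HEK293 T-REx cells expressing D2 force-coupled to calcium signalling were dye-loaded, exposed to compound for 180 s, then challenged with an EC80 of dopamine; calcium flux was followed kinetically for a further 180 s.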
# D2 ag-2 – human D2 receptor agonism in beta-arrestin assay. P14416. DiscoveRx PathHunter D2 beta-arrestin, luminescence, 90 min; 100% = 57 uM dopamine signal. activation, % (no concentration beside the values). actives 0.084% (n = 360,000). AID 624465; in the data active means activation above about 40%
#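 Agonist mode: compounds alone added to overnight-plated D2 PathHunter cells for 90 min at 37 C, with 57 uM final dopamine (EC100) defining full response. Beta-arrestin recruitment detected by chemiluminescent reagent, read after 1 h at ambient temperature.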
# D2 PAM-1 – potentiates the human D2 dopamine receptor allosterically; DiscoveRx D2 beta-arrestin cells, luminescence, 90 min; 100% = 57 uM dopamine signal; potentiation, % (no concentration beside the values); actives 0.23% (n = 360,000); P14416; in the data active means potentiation above about 50%
#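 D2 cells co-treated with compound plus 50 nM dopamine (EC20) for 90 min at 37 deg C to detect potentiation. Beta-arrestin recruitment was read as enzyme-fragment luminescence after 1 h at ambient temperature. Full response was set by 57 uM dopamine.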
# D2 PAM-2 – D2 dopamine receptor (human) potentiation | P14416 | HEK293 T-REx D2, calcium flux, EC20 dopamine potentiation | potentiation, % at 10 µM | actives 0.34% (n = 340,000);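 active means potentiation over 3 SD above the plate norm, cut at about 30% in these data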; further: 0% is about no effect
#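 Using a no-wash calcium dye in inducible, force-coupled HEK293 Trex cells expressing D2, we tracked fluorescence each second for 180 s after compound, then for 180 s after EC20 dopamine to detect augmented signalling.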
# Active calls of the source: *; ? = inconclusive; · = no result given; ! = not active in a repeat. Sampled rows, rich in hits. Any-hit rate of the full collection: about 2.4%.
SMILES,D2 ag-1,D2 antagonist,D2 ag-2,D2 PAM-1,D2 PAM-2
CCc1cc2c(SCC(=O)c3cccs3)ncnc2s1,0.1,33.5*,-3.5,-17.2,0.2
O=S(=O)(c1ccccc1)N1CCN(S(=O)(=O)N2CCCCC2)CC1,-1.1,37.8*,2.4,-5.1,8.6
CCCCOc1ccccc1N1CCN(CCCN2C(=O)C3CCCN3C2=O)CC1 (centres undefined),0.8,76.2*,-2.5,3.7,-23.7
O=C1CC(N2CCC(C(=O)N3CCCCC3)CC2)C(=O)N1 (centres undefined),2.2,37.9*,-2.4,-8.4,·
O=C(NCC(c1cccs1)N1CCOCC1)c1ccccc1NS(=O)(=O)c1cc([N+](=O)[O-])ccc1Cl (centres undefined),-0.8,33.0*,-1.6,-8.5,12.0
CN1CCN(CCC=C2c3ccccc3Sc3ccc(S(=O)(=O)N(C)C)cc32)CC1,0.8,77.4*,1.2,-2.8,-17.2
O=C(NC1CCN(S(=O)(=O)c2ccc(F)cc2)CC1)c1ccco1,0.1,2.4,-4.5,-3.7,4.8
COc1ccc(N2CCN(CCCNC(=O)Nc3ccccc3)CC2)cc1,0.2,-2.5,-1.4,-24.2,11.7
Cc1ccc(S(=O)(=O)Nc2cccc(C(=O)NCCN3CCOCC3)c2)cc1F,0.5,-21.0,-6.2,-0.6,-10.8
CCOC(=O)C1CCCN(CCC(=O)Nc2c(C(=O)OC)[nH]c3cc(OC)ccc23)C1 (centres undefined),17.9,-23.4,-1.3,4.1,-21.3
O=C(O)/C=C/C(=O)NCCc1ccc(Cl)cc1,7.6,13.7,-1.7,-8.4,-7.0
S=C(NCc1ccc(Cl)cc1)NC1CCN(Cc2ccccc2)CC1,1.5,70.8*,7.4,-20.4,-26.7
O=C1C2C3CCC(O3)C2C(=O)N1c1cc(OCC(F)F)cc([N+](=O)[O-])c1 (centres undefined),0.2,34.8*,-5.1,-22.8,-4.1
COc1ccc(CC(=O)Nc2cccc(-c3nnc(-c4ccccc4)o3)c2)cc1OC,0.0,5.8,13.5,54.3*,18.3
CCC(=O)N1CCc2cc(S(=O)(=O)CCC(=O)NCCC3=CCCCC3)ccc21,·,·,0.5,-16.8,·
CCn1c(C)nc2cc(C(=O)NN=Cc3ccc([N+](=O)[O-])cc3)ccc21,·,·,-5.0,2.2,·
CC(=O)c1cccc(NC(=O)c2cnn(-c3cccc(C)c3)c2-n2cccc2)c1,0.0,·,·,·,0.2
CCc1[nH]nc(C(=O)N2CCCC(Nc3cccc(F)c3)C2)c1C (centres undefined),0.1,-15.1,3.3,75.3*,10.7
Cc1cc(/C=C2/C(=O)N(C)C(=S)N2C)ccc1N1CCCC1,31.9*,26.0,0.6,2.7,-1.1
CCN(CCC(=O)Nc1cc([N+](=O)[O-])ccc1OC)Cc1ccccc1,1.4,78.9*,-1.3,-38.7,-24.7
O=C(CCN1C(=O)CSc2ccccc21)Nc1cccc(C(F)(F)F)c1,-0.3,4.6,-2.2,-2.9,-16.6
COc1ccccc1C(=O)Nc1nc(-c2ccc(S(=O)(=O)N3CCOCC3)cc2)cs1,1.3,1.8,9.1,55.7*,4.7
COc1ccc(NC(=O)CNS(=O)(=O)c2ccc(Cl)cc2)cc1,0.2,-4.0,0.7,0.7,44.9*
COc1ccc(C(=O)NCc2cccnc2)cc1Br,0.6,-2.0,-1.8,-6.7,-4.8
COc1ccc(OCCOC(=O)c2ccc(F)c(S(=O)(=O)N3CCOCC3)c2)cc1,18.4,49.2*,3.3,-1.2,3.1
SMILES,D2 ag-1,D2 antagonist,D2 ag-2,D2 PAM-1,D2 PAM-2
COc1ccc(OC(=O)c2nc(SCc3ccccc3C)ncc2Cl)cc1,1.1,·,·,·,-8.2
CCOC(=O)c1cccc(NC(=O)CN2C(=O)CC(C)(C)Sc3ccccc32)c1,0.3,·,·,·,6.7
CCOc1ccc(NC(=O)CN(C)Cc2ccc3c(c2)OCO3)cc1S(=O)(=O)N1CCCC1,0.1,58.2*,6.4,-1.2,-22.3
O=C(NC1=NCCS1)C12CC3CC(CC(C3)C1)C2,-0.3,50.1*,3.0,-8.8,-8.8
Cc1ccc(NC(=O)C2CCCN2S(=O)(=O)c2ccc3nc(-c4ccccc4)[nH]c3c2)cc1F (centres undefined),-0.1,·,·,·,2.1
O=C(c1ccco1)N1CCCC(N2CCN(c3ccccc3F)CC2)C1 (centres undefined),8.4,-18.4,-1.7,-40.6,-10.6
COc1ccc(Cl)cc1C(=O)NCC(c1ccco1)N1CCCC1 (centres undefined),-1.1,29.4,-2.3,-19.7,-16.7
Cc1ccc(CC(=O)NCC(O)c2ccccc2)cc1 (centres undefined),0.9,6.2,-2.2,0.0,-1.4
O=C(Nc1cc(Cl)cc(Cl)c1)N1CCCN(Cc2ccccc2)CC1,0.1,86.6*,2.4,-32.4,-24.9
O=C(O)c1ccccc1NS(=O)(=O)c1ccc2ccccc2c1,-1.9,1.8,-1.7,13.1,32.1*
C=Cc1ccc(N=Cc2c(O)ccc3ccccc23)cc1,2.3,43.5*,-1.4,2.5,16.4
COCCn1c(=O)[nH]c2cc(C(=O)NCCN3CCN(c4ccccc4)CC3)ccc2c1=O,83.5*,143.5*,?,-0.3,-28.1
COc1cc(CSc2ncc(CO)n2Cc2ccc(C)cc2)cc(OC)c1,0.8,·,·,·,-3.8
CCc1ccc(NC(=O)C2CCN(S(=O)(=O)c3ccc4c(c3)NC(=O)CO4)CC2)cc1,-1.5,9.8,1.2,-17.4,3.7
O=C1CN(C(=O)COc2ncnc3ccccc23)c2ccccc2N1,-0.4,-10.0,-3.2,-16.2,3.3
Brc1ccccc1-c1nnc(COc2ncnc3ccccc23)o1,1.2,-7.3,-1.7,-4.5,-12.5
OCCN(Cc1ccccc1)Cc1ccccc1O,1.3,-6.0,0.1,-5.1,-7.5
CCOC(=O)c1c(NC(=O)CSc2ncn[nH]2)sc(C(=O)NC)c1C,-0.2,-11.0,1.7,-8.2,-14.0
COc1ccc(CCNC(=O)CSc2cn(Cc3ccccc3)c3ccccc23)cc1OC,-0.8,-9.6,-4.9,-3.3,-0.1
COc1cc(-c2noc(C)c2C#CC2(N)CCCCC2)cc(OC)c1OC,-0.3,4.6,-4.1,-9.7,-13.1
O=C(NC1CCN(Cc2ccccc2)CC1)c1c(Cl)cccc1Cl,0.5,-6.0,-2.5,-25.2,4.0
CCCN1CC23C=CC(O2)C(C(=O)O)C3C1=O (centres undefined),0.6,47.6*,-1.9,-1.6,5.6
CCC(C)(C)n1nnnc1C(c1ccccc1)N1CCc2ccccc2C1 (centres undefined),-1.2,3.4,0.5,-6.5,9.0
CCN(CC)CCNCC(O)(c1ccc(Cl)cc1)c1ccc(Cl)cc1,·,·,-1.4,-15.9,-24.9
CCOC(=O)C1(CCc2ccccc2)CCN(Cc2c(O)cccc2OC)CC1,-0.1,36.7*,-4.2,-1.9,-20.4
C[C@@H](CO)NC(=O)[C@H]1O[C@@H](n2cnc3c(N)ncnc32)[C@H](O)[C@@H]1O,·,·,-4.4,-6.1,·
COc1ccc(NC(=O)N(C2CCCCC2)C2CCN(C(C)C)CC2)c(OC)c1,0.8,49.9*,1.0,11.1,·
Cc1ccc(/C=C/C(=O)N2CC(=O)Nc3ccccc32)o1,-1.1,-8.8,-0.6,-3.0,32.6*
CCOC(=O)c1c(C)[nH]c(C)c1S(=O)(=O)NCC1CCN(Cc2ccccc2F)CC1,0.8,-2.6,4.3,-20.4,-23.5
